Hit rate of the full screen: of about 300,000 compounds, about 5,200 (1.7%) were called active. Many of the other results were omitted from the sample, so actives are more common in it than they were. Values without a mark were called inactive.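 How the source made its calls: active means mean replicate activation of at least 50% with a set share of replicates each reaching 50%; inconclusive means only one of those two conditions met; inactive means mean below 50% and too few replicates reaching it.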
Test: HSF-1 response element luciferase induction – NIH3T3-HGL cells, MG132 stress, luminescence, single point, primary screen (AID 504408);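 further: 0% = median of the neutral control wells and 100% = twice that signal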
Conditions: NIH3T3-HGL HSF-1 luciferase reporter, MG132, 8 h; at 9 µM; active compounds read high; 100% = twice DMSO control signal

SMILES | activation
O=C(CCCN1C(=O)/C(=C\c2ccco2)SC1=S)Nc1cccc2ccccc12 | 14.2%
O=C(CSc1nc2[nH]ncc2c(=O)[nH]1)Nc1ccc(F)cc1 | -14.4%
CC(=O)Nc1ccc(NC(=O)CSC2=NS(=O)(=O)c3ccccc3N2)cc1 | -10.3%
Cc1cccc(C)c1OCC(=O)NC(Cc1c[nH]c2ccccc12)C(=O)O (stereo not given) | 0.58%
COc1ccc(-c2csc(Nc3ccccn3)n2)cc1 | 57.4% (active)
CCOC(=O)C1=C(C)N=c2s/c(=C\C(=O)OC)c(=O)n2C1c1ccc(OC)cc1 (stereo not given) | 61.6% (active)
Cc1cc(C)cc(NC(=O)COc2coc(CN3CCN(c4ccccc4)CC3)cc2=O)c1 | 1.43%
O=c1c(-c2cccc(Cl)c2)c[nH]n1-c1ccccc1 | 7.2%
Cc1ccc(C(=O)NNC(=O)c2ccncc2)cc1S(=O)(=O)N1CCCCC1 | -9.07%
COc1ccc(-c2cnc(SCCNC(=O)c3ccc4c(c3)OCO4)[nH]2)cc1 | 9.08%
CCN1C(=O)[C@H]2[C@@H](c3ccc(-c4ccc(OC)cc4)cc3)N[C@@](Cc3ccccc3)(C(=O)OC)[C@H]2C1=O | 22.5%
Cc1ccn2c(=O)nc(SCC(=O)NCc3ccc(F)cc3)nc2c1 | 16.8%
O=C(COC(=O)c1ncc(Cl)c(Cl)c1Cl)NNC(=O)c1ccccc1 | 3.3%
COc1ccc(C2CC(c3cccs3)=NN2c2nc(C)c(C(C)=O)s2)cc1OC (stereo not given) | 149% (active)
Cc1ccc(C)c(-c2nnc(NC(=O)CS(=O)(=O)c3ccccc3)o2)c1 | -10.1%
COc1ccc2sc(N(CCCN(C)C)C(=O)c3ccc(S(=O)(=O)N(C)C4CCCCC4)cc3)nc2c1 | -14.5%
O=C(c1ccccc1F)N1CCN(S(=O)(=O)c2ccc(Br)cc2)CC1 | -5.95%
CSc1ncc(Sc2ccccc2)c(C(=O)O)n1 | 21.8%
OCCN1CCN(C(=S)c2ccc(-c3ccccc3)cc2)CC1 | -5.27%
COC(=O)[C@@]12CCCN1[C@H](c1ccc(-c3ccc(F)cc3)c(OC)c1)[C@H]1C(=O)N(C)C(=O)[C@H]12 | 42.9%

SMILES | activation
CC(=O)Nc1ccc(N2C(=O)C3C4CC(=O)C(c5ccccc54)C3C2=O)cc1 (stereo not given) | 63.1% (active)
Cc1ccc(S(=O)(=O)CCC(=O)OCC(=O)N(C)C2CCS(=O)(=O)C2)cc1 (stereo not given) | 2.33%
CCOc1ccccc1OCC(=O)Nc1ccccc1C(=O)NC1CC1 | -12.2%
O=C(/C=C/NCc1ccc(F)cc1)c1ccccc1 | 57.4% (active)
CCOC(=O)C1C(=O)C=C(c2ccc(OC)cc2)CC1c1ccco1 (stereo not given) | 285% (active)
COc1ccc2[nH]cc(/C=C(/C#N)S(=O)(=O)c3ccccc3)c2c1 | 0.918%
CC(C)Nc1nnc(SC(C)C(=O)N(C)C2CCCCC2)s1 (stereo not given) | 7.73%
Cn1cc([N+](=O)[O-])c(C(=O)Nc2ccc3c(c2)OCCO3)n1 | 48.7%
Clc1cccc(-c2nc3nc4ccccc4nc3n2Cc2ccco2)c1 | 79.2% (active)
O=C(Nc1ccccc1)c1ccc2c(c1)OCCCO2 | 12.7%
Cc1csc(NC(=O)c2ccc(-c3ccc(Cl)cc3Cl)o2)n1 | 3.06%
CCOC(=O)CNC(=O)CSc1nnc(COc2ccc(Cl)cc2)n1CC | 52.7% (active)
CCCNC(=O)CCn1cc(-c2ccc(OC)cc2)nc1CCN | -10.4%
O=C1N=C(N2CCCC2)S/C1=C\c1cccc(Br)c1 | 103% (active)
COc1ccc(C)cc1NC(=O)CSc1nnc2ccc(-c3ccccn3)nn12 | -10.8%
Cc1ccc(C(=O)OCc2nc(N)nc(Nc3ccccc3C)n2)cc1 | -1.52%
O=C1CC(c2ccccc2)CC(O)=C1C=NCCN1CCOCC1 (stereo not given) | -5.8%
COc1ccc(O[C@H]2C=C[C@@H](c3ccccc3)O[C@@H]2CO/N=C/C[C@@H]2C=C[C@H](OC(C)=O)[C@@H](COC(C)=O)O2)cc1 | -4.12%
CNC(=O)COC(=O)c1cc(-c2ccc(OC)cc2)nc2ccccc12 | 31.1%
O=C(Nc1cc(S(=O)(=O)N2CCOCC2)ccc1OCC(F)(F)F)c1ccc(N2CCCC2=O)cc1 | -1.99%

SMILES | activation
CC(=O)N1CCN(C(=O)c2cc(-c3ccc(Cl)s3)nc3ccccc23)CC1 | 18.1%
N/C(Cc1ccc([N+](=O)[O-])cc1)=N\OC(=O)C1CCCCC1 | -5.43%
Cc1ccccc1N1CC(C(=O)Nc2ccc(S(=O)(=O)N3CCCC3)cc2)CC1=O (stereo not given) | 9.12%
CCS(=O)(=O)c1ccc(-c2cccc(NC(=O)c3ccc(Br)o3)c2)nn1 | -23.4%
COc1ccc(NC(=O)CN(C)C(=O)CC2CCCCC2)cc1 | 0.174%
Cc1ccn2c(=O)nc(SCC(=O)NCc3ccc4c(c3)OCO4)nc2c1 | -9.78%
CCOc1ccc2ccccc2c1/C=N/NC(=O)c1c(C)cc(C)[nH]c1=O | 23.9%
Cc1nnc(N/N=C/c2cccs2)[nH]c1=O | -4.02%
O=C(Nc1ccc(Cl)cn1)Nc1cccs1 | 69.7% (active)
CCOC(=O)/C(C#N)=C/c1ccc(N2CCN(Cc3ccccc3)CC2)cc1 | -3.55%
Cc1ccc(S(=O)(=O)N2CCCCC2)cc1C(=O)N(C)CC(=O)Nc1cccc(F)c1 | 5.46%
O=C(NCC(c1ccco1)N1CCc2ccccc21)c1cccc(F)c1 (stereo not given) | 33.2%
Cc1ccc(S(=O)(=O)N2CCN(C(=O)c3ccc(-n4cncn4)c([N+](=O)[O-])c3)CC2)cc1 | -21.4%
O=C(Nc1ccccc1N1CCOCC1)c1csc2c1CCCC2 | 6.54%
COc1ccc(CNC(=O)CNC(=O)c2sc3ccccc3c2Cl)cc1OC | 5.99%
N#C/C(=C/c1cccc([N+](=O)[O-])c1)c1nnc2n1CCCCC2 | -2.78%
CN(C(=O)CN1C(=O)NC(C)(CCc2ccccc2)C1=O)c1ccccc1 (stereo not given) | 5.79%
Cc1noc(C)c1CSCC(=O)Nc1ccc(Br)cc1Cl | 1.94%
Cc1c(CNCCc2ccccc2)c(C(=O)O)c(C)n1-c1ccccc1 | 60.5% (active)
Cn1c(CCN2CCCC2)nc2cc(NS(=O)(=O)c3ccccc3)ccc21 | -1.14%

Source: PubChem BioAssay AID504408 (Broad Institute, 2011)
